Screens as filed in PubChem BioAssay.
Hits are enriched below; roughly 10% of the tested compounds scored in any of these assays.
p97 ATPase inh = inhibitors of human p97 ATPase, primary screen, biochemical; Transitional endoplasmic reticulum ATPase (Homo sapiens), P55072; recombinant p97 ATPase, Kinase-Glo ATP luminescence, 3 h; inhibition, % at 8 µM; actives 0.42% (n = 220,000); AID 1481, 2009; in the data active means inhibition above about 15%
Target sequence (P55072 whole entry, looked up): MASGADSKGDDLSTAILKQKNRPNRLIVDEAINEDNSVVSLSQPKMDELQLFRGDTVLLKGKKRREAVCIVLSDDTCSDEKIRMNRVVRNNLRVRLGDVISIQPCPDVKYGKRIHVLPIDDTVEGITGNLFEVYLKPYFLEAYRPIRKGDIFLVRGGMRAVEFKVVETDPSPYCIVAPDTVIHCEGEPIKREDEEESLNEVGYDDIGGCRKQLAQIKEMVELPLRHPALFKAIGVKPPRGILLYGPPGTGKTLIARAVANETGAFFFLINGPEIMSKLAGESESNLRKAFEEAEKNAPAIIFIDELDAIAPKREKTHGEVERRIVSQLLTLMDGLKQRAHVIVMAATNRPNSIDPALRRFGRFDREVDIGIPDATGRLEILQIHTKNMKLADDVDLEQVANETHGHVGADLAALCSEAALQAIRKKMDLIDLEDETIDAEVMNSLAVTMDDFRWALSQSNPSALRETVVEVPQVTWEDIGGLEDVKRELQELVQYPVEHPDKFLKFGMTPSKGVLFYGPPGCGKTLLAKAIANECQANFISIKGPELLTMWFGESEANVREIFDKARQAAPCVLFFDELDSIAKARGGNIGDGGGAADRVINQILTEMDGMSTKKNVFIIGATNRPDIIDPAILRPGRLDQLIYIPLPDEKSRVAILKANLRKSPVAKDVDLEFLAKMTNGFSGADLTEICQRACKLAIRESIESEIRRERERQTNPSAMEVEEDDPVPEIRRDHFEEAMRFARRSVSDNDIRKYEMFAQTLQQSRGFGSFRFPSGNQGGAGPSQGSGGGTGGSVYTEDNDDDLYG
HCT116 bCat-KO = primary screen for growth suppressors in beta-catenin knockout HCT116 cells (colon tumor, human). HCT116 beta-catenin knockout viability, CellTiter-Glo, 60 h; hits give low values. viability, % at 10 µM. actives 1.5% (n = 140,000). AID 818, 2007;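 active means viability at or under a set limit, the compound median less 4 SD, cut at about 6% in these data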
PTEN del growth = growth suppression of PTEN-null HCT116, primary screen, cell-based, CellTiter-Glo; HCT116 PTEN-null viability, 60 h; hits give low values; viability, % at 10 µM; actives 1.2% (n = 140,000); AID 827, 2007;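 active means viability at or below a set limit, 4 SD under the median of all tested compounds, cut at about 3.7% in these data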;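 further: PTEN knockout HCT116 line with beta catenin targeted HCT116 as companion control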
Insulin prom inh = inhibitors of insulin promoter-driven GFP, primary screen, imaging, TRM-6 cells (human fetal islet line), eGFP reporter, cell count; inhibition, % at 2 µM; AID 1273, 2008; actives 0.9% (n = 130,000); reporter expression induced with tamoxifen;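 active means inhibition above the mean plus 3 SD, with well images judged a real hit on visual review, cut at about 60% in these data, passing the limit was not always enough; inconclusive means inhibition over the cutoff but images rejected on review; inactive means inhibition not above the cutoff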
ROMK mod = ROMK potassium channel modulators, primary screen, cell-based, thallium flux, MLSMR library | AID 1918, 2009 | B-score at 10 µM | actives 2% (n = 130,000) | Tet-inducible ROMK, thallium flux fluorescence; actives lie on both sides;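 active means signal ratio slope over the read window, or its plate-corrected B-score, at least 3 SD from the plate mean, either direction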;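 further: B-score of the F/F0 ratio slope over 7 to 12 s after thallium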
L major viab = Leishmania major promastigote growth inhibition, primary screen | Leishmania major promastigotes, resazurin fluorescence viability | inhibition, % at 10 µM | actives 9% (n = 200,000) | AID 1063, 2008; in the data active means inhibition above about 50%;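 further: promastigotes grown with compound for 44 hours at 28 °C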
Of the large screens only hits and unclear results are named; the others gave an inactive call.

COc1ccc2oc(=O)c(-c3csc(Nc4cccc(O)c4)n3)cc2c1	L major viab 98.9
Cc1n[nH]c(=O)n1-c1ccc(OCc2ccccc2)cc1	none (no result: HCT116 bCat-KO, PTEN del growth, Insulin prom inh)
O=C(Cn1cnc2cc([N+](=O)[O-])ccc2c1=O)Nc1cccc2ccccc12	none (no result: HCT116 bCat-KO, PTEN del growth, Insulin prom inh, ROMK mod, L major viab)
Cc1ccc(S(=O)(=O)N2CCOCC2)cc1NC(=O)CNCC1CCCCC1	L major viab 74.0 (no result: HCT116 bCat-KO, PTEN del growth, Insulin prom inh)
CN(C)c1oc(-c2ccccc2Cl)nc1P(=O)(c1ccccc1)c1ccccc1	L major viab 96.1 (no result: ROMK mod)
NC(=O)c1ccc(NC(=O)COC(=O)c2c3c(nc4ccccc24)/C(=C\c2cccs2)CCC3)cc1	HCT116 bCat-KO 1.8, PTEN del growth 1.8
O=C(Nc1nc2c(s1)COc1ccccc1-2)c1cccs1	none (no result: Insulin prom inh, ROMK mod)
O=C(c1ccc2c(c1)OCO2)C1CCCN(Cc2ccc3nsnc3c2)C1 (centres undefined)	L major viab 92 (no result: HCT116 bCat-KO, PTEN del growth, Insulin prom inh)
CC(=O)Nc1ccc(S(=O)(=O)NC2=C(N3CCN(Cc4ccccc4)CC3)C(=O)c3ccccc3C2=O)cc1	L major viab 99
O=C(Nc1ccn(Cc2c(F)c(F)cc(F)c2F)n1)c1ccc(COc2ccccc2Cl)cc1	none (no result: ROMK mod)
O=C(/C=C/c1ccc(Cl)cc1)NC(=S)Nc1ccc(CN2CCOCC2)cc1	none (no result: Insulin prom inh)
Cc1oc2c(cc(NS(=O)(=O)c3ccc4c5c(cccc35)C(=O)N4)c3ccccc32)c1C(=O)OC(C)C	L major viab 58 (no result: ROMK mod)
CCOC(=O)N1CCN(C(=O)CC(C(=O)N2CCc3ccccc32)n2ccnc2)CC1 (centres undefined)	L major viab 83.4 (no result: Insulin prom inh)
CN1CCN(C(=O)c2ccc3c(c2)S(=O)(=O)c2ccccc2C3=O)CC1	none (no result: HCT116 bCat-KO, PTEN del growth, Insulin prom inh)
COc1ccc2c(-c3ccccc3)cc(SCC(=O)NC3CCS(=O)(=O)C3)nc2c1 (centres undefined)	none (no result: Insulin prom inh, ROMK mod)
Cc1ccc(N=Nc2ccc(O)c3ncccc23)cc1	L major viab 100.3
CCN(CC)CCOC(=O)c1ccc(NC(=O)C2(c3ccccc3)CCCC2)cc1	L major viab 69.5 (no result: PTEN del growth, ROMK mod)
COC(=O)COc1ccc(NC(=O)c2ccco2)cc1	none (no result: HCT116 bCat-KO, PTEN del growth, Insulin prom inh, L major viab)
N#Cc1c(N2CCN(C(=O)c3ccccc3)CC2)nc(-c2ccccc2)c2c1CCCC2	L major viab 75
Cc1cc(C)c2oc(C(=O)Nc3ccc(S(=O)(=O)N4CCC(C)CC4)cc3)cc(=O)c2c1	L major viab 87
O=C(COC(=O)c1ccc(O)cc1)Nc1ccccc1[N+](=O)[O-]	none (no result: HCT116 bCat-KO, PTEN del growth, Insulin prom inh)
Cc1c(NC(=O)CSc2ccccc2Cl)c(=O)n(-c2ccccc2)n1C	none (no result: HCT116 bCat-KO, PTEN del growth)
Cc1ccc(N2CC(O)(c3cccs3)[N+]3=C2CCCC3)cc1 (centres undefined)	none (no result: HCT116 bCat-KO, PTEN del growth)
CCOC(=O)/C(C(=O)Nc1ccc(Cl)cc1Cl)=C1/NC(C)(C)Cc2ccccc21	L major viab 73
COc1ccc(CN(C)C(=O)CCl)cc1	none (no result: HCT116 bCat-KO, PTEN del growth)
COc1cc(/C=C/C(=O)Nc2nnc(CC(C)(C)C)s2)cc(OC)c1OC	none (no result: Insulin prom inh)
CCOC(=O)c1ccc(NC(=O)/C=C/c2cccs2)cc1	none (no result: HCT116 bCat-KO, PTEN del growth, Insulin prom inh)
O=c1nc(/C=C/c2cccn2-c2ccc([N+](=O)[O-])cc2)cc(C(F)(F)F)[nH]1	none (no result: HCT116 bCat-KO, PTEN del growth)
CCC(C)C(NC(=O)c1ccccc1NC(=O)c1ccc(C)cc1)C(=O)O (centres undefined)	none (no result: HCT116 bCat-KO, PTEN del growth, Insulin prom inh)
CCc1ccc(C(C)NC(=O)C2(C)CC2(Br)Br)cc1 (centres undefined)	L major viab 54
COc1ccc(CC(=O)Nc2nc3ccc(F)cc3s2)cc1S(=O)(=O)N1CCOCC1	L major viab 90 (no result: ROMK mod)
Oc1ccc(N=Nc2cccc(C(F)(F)F)c2)cc1C=Nc1ccc(N2CCOCC2)cc1	HCT116 bCat-KO 4.1, L major viab 90.7
CCN(CC)C(=O)C(C)OC(=O)COc1ccc(Cl)cc1Cl (centres undefined)	L major viab 58
O=C(COC(=O)CNS(=O)(=O)c1ccc2ccccc2c1)Nc1ccccc1Sc1ccccc1	none
O=C(C1Cc2ccccc2CN1C(=O)c1ccccc1)N1CCN(c2ccccc2)CC1 (centres undefined)	none (no result: HCT116 bCat-KO, PTEN del growth, Insulin prom inh, L major viab)
CCCn1c(=N)n(CC(=O)C(C)(C)C)c2ccccc21	L major viab 81 (no result: Insulin prom inh, ROMK mod)
COc1cc(/C=C2/C(=O)N(c3ccccc3)N=C2C)ccc1OS(=O)(=O)c1ccccc1	L major viab 87
Cc1cc(C)c2cc(CN(CCN3CCCC3)C(=O)Nc3ccc(F)cc3)c(=O)[nH]c2c1	none (no result: Insulin prom inh)
NS(=O)(=O)c1ccc(NS(=O)(=O)c2ccc(NC(=S)Nc3ccccc3)cc2)cc1	none (no result: ROMK mod)
COc1ccc(CNC(=O)c2cc(SC)ccc2Cl)cc1OC	none (no result: HCT116 bCat-KO, PTEN del growth, Insulin prom inh)
CSCCC(NS(=O)(=O)c1ccc(Cl)cc1)C(=O)OCC(=O)N(C(C)C)C(C)C (centres undefined)	none
Cc1ccc(-c2nc(C(Cl)Cl)c3ccccc3n2)cc1	none (no result: HCT116 bCat-KO, PTEN del growth, Insulin prom inh, L major viab)
CC1CCN(c2nc3ccc(C(=O)N4CCN(Cc5ccc6c(c5)OCO6)CC4)cc3s2)CC1	L major viab 92 (no result: Insulin prom inh, ROMK mod)
O=C1c2ccccc2C(O)(c2ncc[nH]2)N1CCc1ccccc1 (centres undefined)	L major viab 95.4 (no result: ROMK mod)
Cc1ccccc1C(=O)N1CCN(c2ccc([N+](=O)[O-])c(NCc3cccnc3)c2)CC1	none
N#Cc1c(NCCN)nc(NCc2ccccc2)c2c1CCN(Cc1ccccc1)C2	L major viab 97 (no result: HCT116 bCat-KO, PTEN del growth, ROMK mod)
CC(C)(C)C(O)(CC#CCN1CCCC1)c1ccccc1 (centres undefined)	L major viab 69 (no result: HCT116 bCat-KO, PTEN del growth, Insulin prom inh)
O=C(COC(=O)CSc1ccc2ccccc2c1)NCc1ccc2c(c1)OCO2	none
Cc1ccc(NC(=O)COC(=O)[C@H](C)NC(N)=O)c(C)c1	none (no result: HCT116 bCat-KO, PTEN del growth, Insulin prom inh)
CCCN(CCC)CCCNc1ccc2nnc(-c3ccc(F)cc3)n2n1	L major viab 59 (no result: Insulin prom inh, ROMK mod)
N#CC(=C1Nc2ccccc2N1)S(=O)(=O)c1ccccc1	none (no result: HCT116 bCat-KO, PTEN del growth)
Cc1ccc(C(NC(=O)C2CCCCC2)c2c(O)ccc3ccccc23)cc1 (centres undefined)	L major viab 97 (no result: Insulin prom inh, ROMK mod)
COc1ccc(N2C(=O)[C@@H]3[C@H](C2=O)[C@H]2c4ccccc4C=CN2[C@@H]3C(C)=O)cc1	ROMK mod -3.56
O=C1CC(N2CCSCC2)C(=O)N1c1ccc(F)cc1 (centres undefined)	none (no result: HCT116 bCat-KO, PTEN del growth, Insulin prom inh, ROMK mod, L major viab)
Cc1ccc(-n2sc3ccccc3c2=O)cc1	HCT116 bCat-KO 1.4, PTEN del growth 1.1 (no result: Insulin prom inh, ROMK mod)
CCSc1ccccc1C(=O)Nc1cc(C)on1	none
c1ccc(Nc2nc(-c3cccnc3)cs2)nc1	none
Nc1nnn(CC(=O)N/N=C/c2ccc(Cl)cc2Cl)n1	none (no result: HCT116 bCat-KO, PTEN del growth, Insulin prom inh, L major viab)
CC(=O)Nc1ccccc1N(CC(O)Cn1c2ccccc2c2ccccc21)S(=O)(=O)c1ccc(C)cc1 (centres undefined)	L major viab 64 (no result: ROMK mod)
COC(=O)c1ccccc1NC(=O)c1ccccc1N(C)S(C)(=O)=O	none (no result: ROMK mod)
CS(=O)(=O)N1CCc2cc(S(=O)(=O)N3CCN(Cc4ccc5c(c4)OCO5)CC3)ccc21	L major viab 89
COc1ccc(NC(=O)c2cccc(C#N)c2)cc1NS(=O)(=O)c1ccc(F)cc1	none
O=C(CSc1ncnc2c1sc1ccccc12)Nc1ccc(Br)cc1	L major viab 60
